Results on 20 molecules are retold here after PubChem BioAssay.

Values without a mark were called inactive. For some of these results: Measured potencies and affinities stand elsewhere. Calls of active or inactive are those of the source. Unless noted, how the calls were made is not given here.

Assay [1] is described as follows: antimalarial activity against Dd2 strain (AID 2302;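 active means growth inhibition above 50% at the single 2 µM test dose, taken to imply half-maximal potency below 2 µM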;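 further: 0% = DMSO untreated growth and 100% = chloroquine plus artemisinin killed control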). Conditions: P. falciparum Dd2 in RBCs, LDH growth readout, 72 h; at 2 µM; hits give high values.
Assay [2] is described as follows: human hepatoma cell viability loss – ATP luminescence, cytotoxicity control for P. falciparum antimalarial project, primary screen (AID 2303;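 active means inhibition above 50%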;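 further: 0% = DMSO wells and 100% = digitonin-killed cells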). The note with it: HepG2 viability, 24-48 h, at 10 µM, hits give high values.
In assay [3] the target is L-lactate dehydrogenase (Plasmodium falciparum (isolate CDC / Honduras)) (UniProt Q27743). Nature of the assay: PfLDH activity inhibition – cell lysate, 3D7 strain, counter-screen for P. falciparum growth inhibition project (AID 2304).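 Further: 0% = vehicle and 100% = reference inhibitor.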 Conditions: P. falciparum 3D7 crude extract, LDH APAD/NBT absorbance; at 2 µM; hits give high values.
Sequence of L-lactate dehydrogenase (Plasmodium falciparum (isolate CDC / Honduras)) (Q27743 whole entry, looked up): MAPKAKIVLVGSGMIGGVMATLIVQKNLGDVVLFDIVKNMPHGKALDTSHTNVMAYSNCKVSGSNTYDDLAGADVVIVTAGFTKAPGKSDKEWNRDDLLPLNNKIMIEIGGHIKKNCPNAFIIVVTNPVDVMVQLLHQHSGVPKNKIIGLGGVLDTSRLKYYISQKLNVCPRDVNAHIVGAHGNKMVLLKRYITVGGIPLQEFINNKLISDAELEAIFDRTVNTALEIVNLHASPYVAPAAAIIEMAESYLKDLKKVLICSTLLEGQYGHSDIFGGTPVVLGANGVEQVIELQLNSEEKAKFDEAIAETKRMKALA
Assay [4] can be described thus: inhibition of 3D7 malaria parasite growth – strain 3D7 (AID 2306).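 Further: 0% = DMSO wells and 100% = chloroquine plus artemisinin control wells.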 The note with it: P. falciparum 3D7 erythrocytic growth, LDH absorbance, 72 h; at 2 µM; hits give high values.
For assay [5], the target named is Calcium-dependent protein kinase 1 (Plasmodium falciparum (isolate 3D7)) (UniProt P62344). Nature of the assay: PfCDPK1 kinase inhibitors, biochemical, TCAMS library (AID 1159585; cut-off not given, nearly all actives have IC50 up to about 0.98 µM;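 further: inhibitors leave more ATP so luminescence rises with inhibition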). Conditions: recombinant PfCDPK1, Kinase-Glo ATP depletion luminescence.
Sequence of Calcium-dependent protein kinase 1 (Plasmodium falciparum (isolate 3D7)) (P62344 whole entry, looked up): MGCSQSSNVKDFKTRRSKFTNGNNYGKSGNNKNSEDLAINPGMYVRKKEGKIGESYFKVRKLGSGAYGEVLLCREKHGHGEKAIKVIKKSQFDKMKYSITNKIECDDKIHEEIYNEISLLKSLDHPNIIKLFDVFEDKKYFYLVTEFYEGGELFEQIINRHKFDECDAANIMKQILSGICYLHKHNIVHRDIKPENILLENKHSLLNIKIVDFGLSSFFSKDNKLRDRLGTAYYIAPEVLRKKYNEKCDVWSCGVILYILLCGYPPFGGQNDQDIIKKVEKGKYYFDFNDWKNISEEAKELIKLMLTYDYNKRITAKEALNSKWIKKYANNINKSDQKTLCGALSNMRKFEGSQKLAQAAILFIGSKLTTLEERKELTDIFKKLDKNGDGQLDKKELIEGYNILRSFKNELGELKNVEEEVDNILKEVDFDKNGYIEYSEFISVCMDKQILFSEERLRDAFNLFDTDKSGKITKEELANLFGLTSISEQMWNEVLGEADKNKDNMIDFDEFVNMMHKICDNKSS
The target of assay [6] is Plasmodium falciparum protein kinase 6 (PK6, PF3D7_1337100) (UniProt Q8IDW1). Nature of the assay: PfPK6 kinase inhibitors, biochemical, TCAMS library (AID 1159586). The note with it: recombinant PfPK6, Kinase-Glo ATP depletion luminescence.
Sequence of Plasmodium falciparum protein kinase 6 (PK6, PF3D7_1337100) (Q8IDW1 1-305): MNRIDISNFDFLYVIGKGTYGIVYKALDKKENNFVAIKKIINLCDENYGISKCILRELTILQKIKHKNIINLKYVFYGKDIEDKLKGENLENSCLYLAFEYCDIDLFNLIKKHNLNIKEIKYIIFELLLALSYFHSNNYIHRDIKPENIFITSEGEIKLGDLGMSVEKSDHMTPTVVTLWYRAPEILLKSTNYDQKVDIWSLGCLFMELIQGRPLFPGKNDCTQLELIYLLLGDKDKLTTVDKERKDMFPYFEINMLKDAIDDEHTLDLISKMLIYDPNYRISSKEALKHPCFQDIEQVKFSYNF
For assay [7], the target named is Protein kinase 7 (PK7), Plasmodium falciparum 3D7 (PF3D7_0213400) (UniProt Q7YTF7). Description: inhibition of Plasmodium PK7 catalytic activity – biochemical, TCAMS antimalarial set, Kinase-Glo luminescence (AID 1159587). Conditions: recombinant PfPK7, Kinase-Glo ATP depletion luminescence.
Sequence of Protein kinase 7 (PK7), Plasmodium falciparum 3D7 (PF3D7_0213400) (Q7YTF7 1-343): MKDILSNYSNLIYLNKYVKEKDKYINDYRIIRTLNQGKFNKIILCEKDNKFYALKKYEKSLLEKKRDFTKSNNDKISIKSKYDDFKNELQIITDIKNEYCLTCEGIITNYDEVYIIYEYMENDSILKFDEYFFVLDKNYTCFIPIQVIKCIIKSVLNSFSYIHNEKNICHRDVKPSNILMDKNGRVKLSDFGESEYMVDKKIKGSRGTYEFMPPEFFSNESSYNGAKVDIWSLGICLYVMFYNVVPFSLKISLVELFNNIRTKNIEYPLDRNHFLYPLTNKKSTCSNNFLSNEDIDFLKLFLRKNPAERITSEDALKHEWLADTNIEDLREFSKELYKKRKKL
Assay [8] concerns the target Calcium-dependent protein kinase 4 (Plasmodium falciparum (isolate 3D7)) (UniProt Q8IBS5). Nature of the assay: PfCDPK4 kinase inhibitors, biochemical, TCAMS library (AID 1159588; cut-off not given, nearly all actives have IC50 up to about 0.91 µM). The note with it: recombinant PfCDPK4, Kinase-Glo ATP depletion luminescence.

Sequence of Calcium-dependent protein kinase 4 (Plasmodium falciparum (isolate 3D7)) (Q8IBS5 whole entry, looked up): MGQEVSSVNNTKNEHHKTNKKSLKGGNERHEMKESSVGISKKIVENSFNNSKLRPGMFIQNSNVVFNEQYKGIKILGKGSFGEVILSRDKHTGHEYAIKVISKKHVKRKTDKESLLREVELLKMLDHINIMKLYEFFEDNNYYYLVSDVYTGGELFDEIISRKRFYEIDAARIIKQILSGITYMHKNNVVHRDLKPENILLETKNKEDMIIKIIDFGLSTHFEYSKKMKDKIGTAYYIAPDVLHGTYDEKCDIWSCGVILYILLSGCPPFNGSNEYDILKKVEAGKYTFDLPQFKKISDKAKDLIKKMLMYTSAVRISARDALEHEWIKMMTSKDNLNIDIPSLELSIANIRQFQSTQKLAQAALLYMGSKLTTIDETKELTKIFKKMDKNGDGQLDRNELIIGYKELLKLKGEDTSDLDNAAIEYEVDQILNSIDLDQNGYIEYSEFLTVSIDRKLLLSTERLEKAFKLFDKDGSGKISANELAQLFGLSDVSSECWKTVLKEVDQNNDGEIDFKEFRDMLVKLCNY

With `COc1ccc(C2CC(c3cccs3)=NN2C(=O)c2ccco2)cc1OC` (stereo not given), the growth inhibition is 97% (active) in assay [1] and 101% (active) in assay [4]. For the same molecule, the inhibition was -3% in assay [2] and 4% in assay [3]. For the same molecule, the outcome in assay [5], in assay [6], in assay [7] and in assay [8] was inactive.
Take `O=C(O)c1cccc2c(-c3ccncc3)cccc12`: the growth inhibition in assay [1] was 1%; in assay [4], 97% (active). Moreover, the values for the inhibition in assay [2] and in assay [3] were 29% and -1%, respectively. Also, the result in assay [5], in assay [6], in assay [7] and in assay [8] was inactive.
As for `C=Cc1c(C2CCN(CCCCNC(=O)c3ccc(-c4ccc(C#N)cc4)cc3)CC2)ccc2c1CCCC2`, the growth inhibition in assay [1] was 75% (active); in assay [4], 94% (active). In addition, the inhibition in assay [2] is 75% (active); in assay [3], 1%. The result in assay [5], in assay [6], in assay [7] and in assay [8] was inactive.
For the molecule `Nc1c2c(nc3ccc(Oc4ccc(Cl)cc4)cc13)CCCC2`, the growth inhibition in assay [1] was 65% (active); in assay [4], 100% (active). For the same molecule, the inhibition in assay [2] was 42%; in assay [3], -8%. Also, the result in assay [5], in assay [6], in assay [7] and in assay [8] was inactive.
In the case of `Oc1ccc(-c2nc3c(N4CCN(Cc5ccccc5)CC4)cccc3n2C2CCNCC2)cc1`, the figures for the growth inhibition in assay [1] and in assay [4] were 7% and 85% (active), respectively. The inhibition in assay [2] is -1%; in assay [3] it was 0%. The result in assay [5], in assay [6], in assay [7] and in assay [8] was inactive.
For the molecule `CNCCNCc1cccc(-c2cccc(-c3nc4ccc(C(F)(F)F)cc4[nH]3)c2)c1`, the growth inhibition is 97% (active) in assay [1] and 100% (active) in assay [4]. Also, the inhibition in assay [2] was 22%; in assay [3], -2%. The outcome in assay [5], in assay [6], in assay [7] and in assay [8] was inactive.
With `COc1ccc(-c2csc3nc(C)nc(Cl)c23)cc1OC`, the results for the growth inhibition in assay [1] and in assay [4] were 95% (active) and 97% (active), respectively. Moreover, the inhibition was -10% in assay [2] and -6% in assay [3]. Further, the outcome in assay [5], in assay [6], in assay [7] and in assay [8] was inactive.
For the molecule `COc1ccc(CNCc2cccc(-c3ccc(-c4nc5ccccc5[nH]4)cc3)c2)cc1`, the growth inhibition in assay [1] is 60% (active); in assay [4], 101% (active). Moreover, the inhibition in assay [2] is 22%; in assay [3], 2%. Besides, the result in assay [5], in assay [6], in assay [7] and in assay [8] was inactive.
Take `CC1(C)CN2CCCC2c2cc(NC(=O)/C=C/c3ccccc3Cl)ccc21` (stereo not given): the results for the growth inhibition in assay [1] and in assay [4] were 76% (active) and 88% (active), respectively. The figures for the inhibition in assay [2] and in assay [3] were 20% and 0%, respectively. In addition, the outcome in assay [5], in assay [6], in assay [7] and in assay [8] was inactive.
As for `O=C(NC(=O)c1ccccc1O)c1ccccc1O`, the growth inhibition was 79% (active) in assay [1] and 97% (active) in assay [4]. Besides, the figures for the inhibition in assay [2] and in assay [3] were -5% and -2%, respectively. Further, the result in assay [5], in assay [6], in assay [7] and in assay [8] was inactive.
For the molecule `CN(Cc1ccccc1)C1CCCN(c2cc(NC(=O)c3cccs3)ccn2)C1` (stereo not given), the growth inhibition was 90% (active) in assay [1] and 88% (active) in assay [4]. The inhibition in assay [2] was 2%; in assay [3], -1%. Moreover, the outcome in assay [5], in assay [6], in assay [7] and in assay [8] was inactive.
As to `Cc1cc(N(C)CCN(C)C)nc(Nc2ccc(Br)cc2)n1`, the growth inhibition in assay [1] is 23%; in assay [4] it was 97% (active). The inhibition was 7% in assay [2] and -1% in assay [3]. For the same molecule, the outcome in assay [5], in assay [6], in assay [7] and in assay [8] was inactive.
Turning to `COC(=O)c1ccc2nc(-c3cc(-c4cccc(-c5ccccc5)c4)cnc3N)[nH]c2c1`, the growth inhibition in assay [1] was 61% (active); in assay [4] it was 101% (active). The inhibition is 25% in assay [2] and 5% in assay [3]. In addition, the outcome in assay [5], in assay [6], in assay [7] and in assay [8] was inactive.
Turning to `CCCCCCN1CCCN(Cc2ccc(C(=O)Nc3cccc(CC)c3)cc2)CC1`, the growth inhibition in assay [1] is 54% (active); in assay [4] it was 85% (active). In addition, the inhibition in assay [2] is 31%; in assay [3], -3%. The result in assay [5], in assay [6], in assay [7] and in assay [8] was inactive.
Regarding `O=C(/C=C/c1ccc(Cl)c(Cl)c1)NCCCCCN1CCC(NC(=O)Nc2ccc(Oc3ccccc3)cc2)C1` (stereo not given), the growth inhibition in assay [1] was 6%; in assay [4], 99% (active). Also, the inhibition in assay [2] was 35%; in assay [3], 4%. Besides, the outcome in assay [5], in assay [6], in assay [7] and in assay [8] was inactive.
For the molecule `COc1ccc(-c2onc(C(F)(F)F)c2-c2ccc(Br)cc2)c(O)c1`, the growth inhibition was 77% (active) in assay [1] and 99% (active) in assay [4]. Also, the inhibition in assay [2] was 7%; in assay [3] it was 4%. Further, the outcome in assay [5], in assay [6], in assay [7] and in assay [8] was inactive.
In the case of `c1ccc(CCNCc2cccc(-c3ccccc3CNCc3ccc4c(c3)OCO4)c2)nc1`, the growth inhibition in assay [1] was 80% (active); in assay [4], 90% (active). The figures for the inhibition in assay [2] and in assay [3] were 41% and -2%, respectively. Moreover, the result in assay [5], in assay [6], in assay [7] and in assay [8] was inactive.
As for `O=C(Nc1cccc(CN2CCCN(Cc3ccc(O)cc3)CC2)c1)c1ccc(Br)cc1`, the growth inhibition in assay [1] is 54% (active); in assay [4] it was 94% (active). The figures for the inhibition in assay [2] and in assay [3] were 19% and -2%, respectively. The outcome in assay [5], in assay [6], in assay [7] and in assay [8] was inactive.
In the case of `O=C(Nc1ccccc1)NC1CCN(CCC2(c3ccc(Cl)c(Cl)c3)COCN(C(=O)c3ccccc3)C2)C1` (stereo not given), the growth inhibition is 81% (active) in assay [1] and 92% (active) in assay [4]. The inhibition in assay [2] was 23%; in assay [3], 3%. In addition, the result in assay [5], in assay [6], in assay [7] and in assay [8] was inactive.
For the molecule `Cc1cc(CN2CC[C@H](NC(=O)c3ccc(Cl)c(Cl)c3)C2)ccc1OC1CCN(Cc2ccccc2)CC1`, the growth inhibition is 29% in assay [1] and 98% (active) in assay [4]. The values for the inhibition in assay [2] and in assay [3] were 59% (active) and -2%, respectively. The result in assay [5], in assay [6], in assay [7] and in assay [8] was inactive.
